Sfp inh: qHTS Assay for Inhibitors of Bacillus subtilis Sfp phosphopantetheinyl transferase (PPTase); 4'-phosphopantetheinyl transferase ffp (Bacillus subtilis), Q9F4F7; Biochemical Sfp PPTase activity, qHTS; Potency, µM, for the others: largest response in the series, negative = inhibition, usual class: inhibitors; hit rate 3.5% among 310,000;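 also: the enzyme is Sfp with the accession as filed and its product quenches rhodamine fluorescence; potency is read from the fitted curve at half-maximal effect; 0% = enzyme reaction without inhibitor and -100% = no enzyme wells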
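Step 1, compound plus 15 nM Sfp-PPTase, 15 min, room temperature. Step 2, add rhodamine-CoA (5 uM) and BHQ-2-YbbR (12.5 uM). Step 3, read 525/598 nm fluorescence at 0 and 30 min.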
Coupling enz: qHTS Assay for Inhibitors of Fructose-1,6-bisphosphate Aldolase from Giardia Lamblia: Coupling assay counterscreen; coupling enzyme system counterscreen, AmpLite Red fluorescence; activity change, negative = inhibition, % at 58.2 µM, hits read low; hit rate 0.67% among 290,000; in the data active = activity change below about -30%
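Counterscreen of the coupled detection system alone, without aldolase: glyceraldehyde-3-phosphate coupling enzymes plus AmpLite Red readout. Compounds at 57.5 uM final, 10 min RT preincubation, 20 min RT reaction, fluorescence 525/598 nm.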
Tau FP inhib: qHTS for Inhibitors of Tau Fibril Formation, Fluorescence Polarization. Microtubule-associated protein tau (Homo sapiens), P10636. hit rate 0.39% among 280,000. Potency, µM (top dose mostly 57.7 µM), for the others: at the highest dose activity, negative = inhibition, most hits filed as inhibitors. K18 P301L tau heparin fibrillization, Alexa594 FP, 6 h; also: potency is read from the fitted curve at half-maximal effect; nearly all actives have a fitted effect of over 55% in size
Target sequence (P10636 561-689 P618L limits assumed): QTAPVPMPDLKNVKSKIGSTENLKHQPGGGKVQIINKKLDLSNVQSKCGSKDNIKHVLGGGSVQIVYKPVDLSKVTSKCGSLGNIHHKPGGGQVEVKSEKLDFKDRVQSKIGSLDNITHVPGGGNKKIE
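K18 P301L tau (15 uM unlabeled/0.24 uM Alexa 594-labeled, final) + compound + heparin 20 uM final; 100 mM NaOAc pH 7; 6 hr 37 C; ThT 30 uM final added, 1 hr RT; FP ex 555/em 632 nm.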
Tau ThT inhib: qHTS for Inhibitors of Tau Fibril Formation, Thioflavin T Binding; Microtubule-associated protein tau (Homo sapiens), P10636; recombinant tau K18 P301L, heparin-induced fibrillization, ThT fluorescence; Potency, µM (top dose mostly 57.4 µM), for inactives: at the highest dose activity, negative = inhibition, actives largely listed as inhibitors; hit rate 2.1% among 270,000; AID 1460, 2008; also: potency is read from the fitted curve at half-maximal effect; nearly all actives have a fitted effect of over 55% in size
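Using a mix of unlabeled (15 uM) and Alexa 594-labeled (0.24 uM) tau K18 P301L, heparin-triggered fibrillization over 6 hr at 37 C was scored by ThT fluorescence.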
Tau fluor cs: Counterscreen qHTS for Inhibitors of Tau Fibril Formation, Fluorescence Polarization; Potency, µM (series often up to 57.7 µM), without a hit: at the top dose activity change, negative = decrease; hit rate 0.93% among 280,000; tau K18 P301L Alexa594 fluorescence, heparin fibrillization; also: potency is read from the fitted curve at half-maximal effect; nearly all actives have a fitted effect of over 55% in size
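Human tau K18 P301L (15 uM unlabeled, 0.24 uM Alexa 594-labeled) in 100 mM sodium acetate pH 7 with 20 uM heparin, 6 hr at 37 C. ThT 30 uM added, 1 hr ambient; Alexa 594 FP and total fluorescence read at 555/632 nm.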
JMJD2E inh: qHTS Assay for Inhibitors of Human Jumonji Domain Containing 2E (JMJD2E); Potency, µM (top dose mostly 57.1 µM), without a hit: at the top dose activity change, negative = inhibition, most hits filed as inhibitors; JMJD2E catalytic domain, FDH-coupled NADH fluorescence (FDH is formaldehyde dehydrogenase); hit rate 1.6% among 230,000; Lysine-specific demethylase 4E (Homo sapiens), B2RXH2; active = well fitted inhibition curve with a large enough effect, not every such curve was filed as active; inconclusive = small, poorly fitted or top-dose-only effect, or another doubt; inactive = no such curve, though single readings can be large or run the other way;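 also: potency is read from the fitted curve at half-maximal effect; 0% = wells with enzyme and -100% = buffer wells without enzyme; nearly all actives have a fitted effect of over 50% in size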
Target sequence (B2RXH2 1-337 limits assumed): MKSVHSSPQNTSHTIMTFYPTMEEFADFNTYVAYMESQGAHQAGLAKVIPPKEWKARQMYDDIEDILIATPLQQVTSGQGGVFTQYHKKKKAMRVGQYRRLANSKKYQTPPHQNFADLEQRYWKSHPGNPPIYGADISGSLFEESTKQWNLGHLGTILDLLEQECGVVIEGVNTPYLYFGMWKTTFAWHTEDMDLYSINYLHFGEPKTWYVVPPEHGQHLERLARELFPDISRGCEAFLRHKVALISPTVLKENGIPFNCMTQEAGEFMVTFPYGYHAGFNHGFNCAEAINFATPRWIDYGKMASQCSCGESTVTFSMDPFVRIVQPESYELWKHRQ
Starred values were filed as active, the others as inactive; ? = inconclusive; . = not tested or not shown; ! = not active in a repeat; [ ] = remark or other dose. An excerpt weighted towards active compounds, which were near 5.3% of everything screened. Unless noted, calls follow the shape of the dose curve; as a rule, active = well fitted curve in the direction sought with a large enough effect; inconclusive = small, poorly fitted or top-dose-only effect, or another doubt; inactive = no such curve, though single readings can be large; an effect the other way counts as inactive or inconclusive. Unless noted, % is scaled to controls: 0 for no effect and ±100 for the full control effect.

SMILES | Sfp inh | Coupling enz | Tau FP inhib | Tau ThT inhib | Tau fluor cs | JMJD2E inh
CCN1CCN(C2=NC(=O)/C(=C/c3ccc(C)o3)S2)CC1 | 16µM* | -34* | -16% | ? | -21% | ?
CCCS(=O)(=O)c1ncc(Cl)c(C(=O)Nc2c(C(=O)Nc3ccccc3)oc3ccccc23)n1 | . | . | -8% | 7.1µM* | ? | .
O=C(O)c1ccccc1NC(=O)C1C2C=CC(C2)C1C(=O)O (centres undefined) | 20µM* | 0 | . | . | . | .
COC(=O)c1c(NC(=O)CCCC(=O)O)sc2c1CCC2 | 15% | 6 | -6% | -9% | -7% | ?
O=C(O)c1cccc(Cn2c(Cl)c(/C=N/NC(=O)c3ccccc3)sc2=O)c1 | 12% | 8 | -6% | -10% | 0% | -11%
CCOC(=O)c1cc(C#N)c(SCC(=O)OC)[nH]c1=O | 50µM* | 12 | -3% | ? | -11% | ?
CCOC(=O)c1cc(C(C)=O)c(=O)[nH]c1C | 2% | 4 | -9% | -2% | -2% | -15%
Cc1ccc(NC(=O)Nc2nnc(N3CCCC3)s2)cc1C | . | . | -4% | ? | ? | .
COc1ccc(CNc2ncncc2-c2ccc(N(C)C)cc2)c(OC)c1 | 79µM* | -5 | . | . | . | .
COCCCNC(=S)NCCc1ccc(F)cc1 | 15% | -1 | -1% | -8% | -15% | -2%
Oc1c(N=Nc2ccccn2)ccc2ccccc12 | -15% | -8 | ? | 4.5µM* | ? | ?
O=c1cnnc(N/N=C/c2ccc3c(c2)OCO3)[nH]1 | ? | -1 | 0% | . | 6% | -7%
COC1OC(COC(=O)c2ccccc2)C(OC(=O)c2ccccc2)C1OC(=O)c1ccccc1 (centres undefined) | -1% | -2 | . | . | . | .
COc1ccc(-c2ccc(C3C4C=CCC(C)C4C(=O)N3Cc3ccccc3)c(F)c2)cc1C (centres undefined) | 6% | -1 | . | . | . | .
Cc1cc(C)c(NC(=O)Cn2c(=O)oc3cc(S(=O)(=O)N4CCCCCC4)ccc32)c(C)c1 | . | . | ? | 10% | -6% | .
CCN(CC(=O)c1c(N)n(C)c(=O)n(C)c1=O)c1cccc2ccccc12 | ? | -43* | ? | -6% | ? | ?
CCOC(=O)c1cc(C#N)c(SCC(=O)c2cc(C#N)c(SC)nc2C)nc1C | 16µM* | 4 | ? | ? | ? | -3%
NC(=O)c1sc2nc(-c3ccccc3)c3c(c2c1N)CCCC3 | 40µM* | 20 | 2% | ? | ? | ?
CCc1cccc(C)c1NC(=O)Cn1ccn(Cc2ccc(Cl)cc2)c(=O)c1=O | . | . | 4% | -13% | -1% | .
O=C1CSC(=S)N1N=C1CCCCCC1 | 18µM* | 0 | 6% | -3% | -5% | -2%
COc1cccc(/C=C2/C(=O)NN(c3ccc(Br)cc3)C2=O)c1O | -21% | -17 | . | . | . | .
Cc1ccc(N2C(=O)CC(Sc3ccccc3C(=O)O)C2=O)cc1 (centres undefined) | ? | 4 | 0% | ? | -6% | 6%
Cc1sc2nc(CN3CCOCC3)nc(Oc3ccc(NC(=O)c4ccco4)cc3)c2c1C | 89µM*! | 6 | 1% | ? | -10% | -6%
CS(=O)(=O)c1ccc(CNC(=O)[C@H]2C[C@@H]2[C@H](NP(=O)(c2ccccc2)c2ccccc2)c2ccccc2)cc1 | 21% | 2 | -1% | -20% | -20% | 4%
CC(C)(C)c1ccc(C2=NC(C)(C)N(CC(=O)Nc3ccc(F)c(F)c3)C2=O)cc1 | . | . | ? | 9% | -28% | .
SMILES | Sfp inh | Coupling enz | Tau FP inhib | Tau ThT inhib | Tau fluor cs | JMJD2E inh
Cc1nc(C)c(-c2ccc(SCC(=O)Nc3ccc(Cl)c(Cl)c3)nn2)s1 | . | . | ? | -9% | ? | .
COC(=O)C1=C(C)N(Cc2ccc(C)cc2)C(=O)/C1=C\c1ccc(O)c(OC)c1 | 50µM* | -12 | ? | 14µM* | ? | -28%
CCCCN(CCCNC(=O)c1cc(Nc2ccc(OC)cc2OC)nc2ccccc12)Cc1ccccc1 | . | . | 15% | ? | 10µM*[quencher] | .
Cc1ccc(S(=O)(=O)N2C(=O)C(c3ccccc3)SC2=Nc2ccccc2)cc1 (centres undefined) | 20µM* | 4 | -7% | -2% | -7% | -11%
O=Cc1cn(-c2ccccc2)nc1-c1ccc(F)cc1 | 0% | 5 | . | . | . | .
N#Cc1cc2c([nH]c1=S)CCCCCC2 | 10µM* | 11 | -15% | ? | -13% | ?
CCOc1ccc(Cc2c(C)[nH]c3ccc(C(=O)O)cc3c2=S)cc1 | 56µM* | 0 | . | . | . | .
CN(C)CCCN(C(=O)c1ccc2c(c1)CCCC2)c1nc2c(F)cccc2s1 | 40µM* | -37* | 3% | 10% | 10% | 4%
COc1cccc2c1ncc1c(-c3ccc(C)cc3)nn(-c3ccc(F)cc3)c12 | . | . | -7% | -3% | -2% | .
O=C(CCCCn1c(=O)c2ccccc2n(Cc2cccc(Cl)c2)c1=O)NCc1ccc2c(c1)OCO2 | . | . | 0% | -2% | -15% | .
O=C(Nc1cc(S(=O)(=O)N2CCOCC2)ccc1O)c1ccc2c(c1)S(=O)(=O)c1ccccc1C2=O | 20µM* | 4 | -3% | ? | -29% | -9%
O=C(NC(=S)Nc1cccc2ncccc12)c1ccco1 | -30% | 1 | 3% | -11% | -6% | 6%
COc1ccc(NC(=O)c2ccc3c(c2)N(Cc2cccc(Cl)c2)C(=O)c2ccccc2S3(=O)=O)cc1Cl | . | . | 16µM* | 12% | -17% | .
COc1ccc(C2=NN(CCC(=O)NCCc3ccccc3)C(=O)CC2)cc1 | . | . | 7% | -4% | -2% | .
CCN(CC)c1ccc(NC(=O)c2ccc(=O)[nH]c2)cc1S(=O)(=O)Nc1ccccc1OC | 14µM* | -5 | ? | ? | ? | ?
CCn1c2c(c(=O)n3ncc(C(=O)Nc4ccc(C(=O)OC)cc4)c13)CN(Cc1ccc(OC)cc1)CC2 | . | . | -11% | ? | -23% | .
Cc1nn(Cc2ccc(Cl)cc2)c(C)c1NC(=O)CSc1nc2c(c(C(F)(F)F)n1)CCc1ccccc1-2 | 35µM* | 2 | 7% | 2% | -1% | 7%
Cc1cc(OCc2nc3ccccc3s2)ccc1N | 20µM* | 1 | -17% | 14µM* | ? | -9%
COCCNC(=S)Nc1ccc([N+](=O)[O-])cc1C | 56µM* | 2 | 5% | 4% | -4% | -13%
O=S(=O)(c1ccccc1)N1CCC2(CCCN(Cc3ccncc3)C2)CC1 | 18% | -1 | . | . | . | .
Oc1ccc(/C=N/Nc2ccnc3cc(Cl)ccc23)c(O)c1O | 45µM* | -23 | . | . | . | .

Screens: PubChem BioAssay, National Center for Advancing Translational Sciences (NCATS)
